Results on five molecules are retold here after PubChem BioAssay (EPA / NIEHS).

The target in assay [1] is PGR (gene 5241) (UniProt P06401). Description: TOX21_PR_BLA_Followup_Agonist_ratio: Tox21 HEK293 Progesterone Receptor (PR) Agonism Beta-lactamase Follow-Up Assay, Ratio (AID 2283933). The method, boiled down:
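Beta-lactamase reporter readout: ratio of cleaved (ch2) to uncleaved (ch1) substrate after 2 h room-temperature loading, following 16 h compound exposure at 37C. Cells were PR-UAS-bla HEK293T in 2% charcoal-stripped FBS medium. Viability was multiplexed by CellTiter-Glo.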

The target is the same in assay [2]. Description: TOX21_PR_BLA_Followup_Antagonist_ratio: Tox21 HEK293 Progesterone Receptor (PR) Antagonism Beta-lactamase Follow-Up Assay, Ratio (AID 2283934).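 Further: PR-UAS-bla HEK293T cells stimulated with 1 nM R5020 agonist for 16 hr.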 The method, boiled down: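 Readout is the blue/green (ch2/ch1) substrate cleavage ratio after 2 hours at room temperature, following 16 hr co-treatment of PR-bla HEK293T cells with compound and 1nM promegestone. Multiplexed CellTiter-Glo viability flags cytotoxicity; DMSO baseline.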

Assay [3] is described as follows: TOX21_PR_BLA_Followup_Agonist_viability: Viability Assessment in the Tox21 HEK293 Progesterone Receptor (PR) Agonism Beta-lactamase Follow-Up Assay (AID 2283935).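 Further: signal loss means lower viability so actives are cytotoxic.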 Summed up: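 Run multiplexed with the beta-lactamase FRET read, this endpoint measures ATP by CellTiter-Glo luminescence (30 min, room temperature). PR-UAS-bla HEK293T cells received compound 6 hr after plating and were then incubated 16 hr at 37C in 2% stripped serum.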

Assay [4] can be described thus: TOX21_PR_BLA_Followup_Antagonist_viability: Viability Assessment in the Tox21 HEK293 Progesterone Receptor (PR) Antagonism Beta-lactamase Follow-Up Assay (AID 2283936).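 Further: cells exposed to compound with R5020 agonist for 16 h; hits lower the luminescence signal meaning cytotoxicity.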 Summed up:
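PR-UAS-bla HEK293T cells in medium with 2% charcoal-stripped FBS were treated with compounds plus R5020 for 16 hr at 37C. After the beta-lactamase read, CellTiter-Glo was added to the same wells and luminescence read after 30 min at room temperature.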

Assay [5] deals with PGR (gene 5241) (UniProt P06401). Description: TOX21_PR_LUC_Followup_Agonist: Tox21 HEK293 Progesterone Receptor (PR) Agonism Luciferase Follow-Up Assay (AID 2283937; active means hit-call score of the fitted dose curve at least 0.9, where 1 is the maximum; inactive means score below 0.9). The method, boiled down: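 Agonism scored as luciferase induction over DMSO, read by ONE-Glo after 30 min at RT. Compounds were incubated 16 h at 37C on HEK293-PR-A-luc cells (3,000/well, pre-plated 5 h) previously grown 5 days in charcoal-stripped serum.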
PGR (gene 5241), sequence (P06401 whole entry, looked up): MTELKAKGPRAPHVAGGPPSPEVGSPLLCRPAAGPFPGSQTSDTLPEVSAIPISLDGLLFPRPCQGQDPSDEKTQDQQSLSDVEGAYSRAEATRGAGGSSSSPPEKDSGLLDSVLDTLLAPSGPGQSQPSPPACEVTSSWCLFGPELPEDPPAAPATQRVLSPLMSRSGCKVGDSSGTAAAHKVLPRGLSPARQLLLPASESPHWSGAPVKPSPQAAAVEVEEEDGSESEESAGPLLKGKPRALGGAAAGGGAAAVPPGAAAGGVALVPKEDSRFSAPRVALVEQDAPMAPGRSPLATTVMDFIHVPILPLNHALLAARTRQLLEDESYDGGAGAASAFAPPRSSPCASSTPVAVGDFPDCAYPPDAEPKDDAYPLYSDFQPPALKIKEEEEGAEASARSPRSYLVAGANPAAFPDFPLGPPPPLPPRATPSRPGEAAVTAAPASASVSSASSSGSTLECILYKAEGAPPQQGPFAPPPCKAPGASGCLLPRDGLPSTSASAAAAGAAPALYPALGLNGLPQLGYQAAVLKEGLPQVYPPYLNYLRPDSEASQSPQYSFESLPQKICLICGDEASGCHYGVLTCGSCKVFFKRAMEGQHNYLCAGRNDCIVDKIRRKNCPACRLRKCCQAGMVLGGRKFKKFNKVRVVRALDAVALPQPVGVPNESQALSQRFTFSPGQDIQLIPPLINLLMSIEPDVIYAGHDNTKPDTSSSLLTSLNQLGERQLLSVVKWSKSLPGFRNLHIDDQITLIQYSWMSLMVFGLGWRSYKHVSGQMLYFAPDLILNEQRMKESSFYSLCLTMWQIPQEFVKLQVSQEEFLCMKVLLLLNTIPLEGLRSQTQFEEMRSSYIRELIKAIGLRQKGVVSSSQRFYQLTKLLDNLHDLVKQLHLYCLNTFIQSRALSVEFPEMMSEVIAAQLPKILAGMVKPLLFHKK

A short description of assay [6]: TOX21_PR_LUC_Followup_Antagonist_viability: Viability Assessment in the Tox21 HEK293 Progesterone Receptor (PR) Antagonism Luciferase Follow-Up Assay (AID 2283940). Summed up: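 Viability counter-readout: cellular ATP measured by luciferase luminescence after 16 h compound exposure at 37C of HEK293-PR-A-luc cells, which had been cultured in charcoal-stripped serum and seeded 5 h beforehand.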

Assay [7] can be described thus: TOX21_PR_LUC_Followup_Agonist_viability: Viability Assessment in the Tox21 HEK293 Progesterone Receptor (PR) Agonism Luciferase Follow-Up Assay (AID 2283941).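 Further: loss of signal means cytotoxicity so actives lower viability.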 The method, boiled down: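 Cytotoxicity counter-readout in the PR-A luciferase reporter line HEK293, with 16 h compound exposure at 37C after cells were cultured in charcoal-stripped serum. Cellular ATP quantified by CellTiter-Glo luminescence.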

The target of assay [8] is Nucleoli Translocation, AR (gene 367) (UniProt P10275). Description: UPITT_HCI_U2OS_AR_TIF2_Nucleoli_Antagonist: University of Pittsburgh U2OS Androgen Receptor-Transcriptional Intermediary Factor 2 (AR-TIF2) Antagonism High Content Imaging Assay for Nucleoli Translocation (AID 2283997). The method, boiled down: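 Antagonism is read as loss of nucleolar AR-RFP signal relative to DHT, imaged in U2OS cells also carrying GFP-TIF2. Compounds screened at 20 uM final, 0.2% DMSO; primary actives retested in triplicate.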
Nucleoli Translocation, AR (gene 367), sequence (P10275 whole entry, looked up): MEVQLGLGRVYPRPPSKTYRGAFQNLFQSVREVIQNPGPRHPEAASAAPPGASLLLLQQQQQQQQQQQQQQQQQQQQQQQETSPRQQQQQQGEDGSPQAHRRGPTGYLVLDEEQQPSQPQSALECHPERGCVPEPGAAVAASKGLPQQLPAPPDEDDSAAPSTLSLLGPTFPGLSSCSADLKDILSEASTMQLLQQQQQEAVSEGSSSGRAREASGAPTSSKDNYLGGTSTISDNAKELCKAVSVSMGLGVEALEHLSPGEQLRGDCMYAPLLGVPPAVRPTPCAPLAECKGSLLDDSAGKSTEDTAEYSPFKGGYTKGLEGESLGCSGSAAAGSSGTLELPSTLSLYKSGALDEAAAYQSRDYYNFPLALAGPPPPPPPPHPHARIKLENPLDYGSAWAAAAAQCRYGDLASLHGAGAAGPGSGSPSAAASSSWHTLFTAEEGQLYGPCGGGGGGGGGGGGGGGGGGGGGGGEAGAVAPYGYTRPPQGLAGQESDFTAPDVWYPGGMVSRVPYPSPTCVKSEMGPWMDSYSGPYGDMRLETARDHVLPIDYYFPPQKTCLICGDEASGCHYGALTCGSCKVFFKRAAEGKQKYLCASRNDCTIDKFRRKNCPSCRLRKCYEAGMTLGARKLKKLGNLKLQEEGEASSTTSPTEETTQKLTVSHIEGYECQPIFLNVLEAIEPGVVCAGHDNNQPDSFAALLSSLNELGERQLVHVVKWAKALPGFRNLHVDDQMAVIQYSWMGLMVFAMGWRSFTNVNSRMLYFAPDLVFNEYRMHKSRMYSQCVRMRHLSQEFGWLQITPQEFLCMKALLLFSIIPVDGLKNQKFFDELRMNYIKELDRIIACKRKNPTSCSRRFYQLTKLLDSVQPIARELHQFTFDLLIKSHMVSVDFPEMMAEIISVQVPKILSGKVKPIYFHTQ

Assay [9] deals with Ratio of Nucleoli Translocation and Cytoplasm, AR (gene 367) (UniProt P10275). As to the kind of experiment: UPITT_HCI_U2OS_AR_TIF2_Nucleoli_Cytoplasm_Ratio_Antagonist: University of Pittsburgh U2OS Androgen Receptor-Transcriptional Intermediary Factor 2 (AR-TIF2) Antagonism High Content Imaging Assay for Ratio of Nucleoli Translocation and Cytoplasm (AID 2283999).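 Further: antagonists lower the DHT-driven ratio of nucleolar to cytoplasmic red signal.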 The method, boiled down:
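High-content imaging of red fluorescence ratio, nucleoli versus cytoplasm, in U2OS expressing AR-RFP and TIF2-GFP, fitted relative to DHT. Compounds tested once at 20 uM final, then 0.195 to 50 uM final in serial dilution.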

For assay [10] the target is unchanged. As to the kind of experiment: UPITT_HCI_U2OS_AR_TIF2_Nucleoli_Cytoplasm_Ratio_Agonist: University of Pittsburgh U2OS Androgen Receptor-Transcriptional Intermediary Factor 2 (AR-TIF2) Agonism High Content Imaging Assay for Ratio of Nucleoli Translocation and Cytoplasm (AID 2284000).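 Further: hits raise the red nucleolar to cytoplasm ratio above vehicle.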 Summed up: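 Compounds tested at 20 uM final in primary screen (0.2% DMSO) and 0.195-50 uM final in dose-response (0.5% DMSO). Imaging of human U2OS cells bearing RFP-AR and GFP-TIF2; endpoint is nucleoli/cytoplasm red signal ratio, positive direction relative to DMSO.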

Assay [11] can be described thus: CCTE_Harrill_HTTr_Viability_MCF7: CCTE's 6-hour Cell Viability Assessment for the High-Throughput Transcriptomics (HTTr) Platform, in MCF-7 cells cultured in DMEM + 10% fetal bovine serum, Harrill Lab (AID 2284010; active means hit-call score of the fitted dose curve at least 0.9, where 1 is the maximum; inactive means score below 0.9). The method, boiled down: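 Propidium iodide exclusion, imaged by high-content analysis, gauged viability after a six-hour exposure across eight concentrations. Cells were MCF-7 grown in DMEM with 10% fetal bovine serum; fits run in both directions against DMSO.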

Assay [12] is described as follows: CCTE_Harrill_HTTr_Apoptosis_MCF7: CCTE's 6-hour Apoptosis Assessment for the High-Throughput Transcriptomics (HTTr) Platform, in MCF-7 cells cultured in DMEM + 10% fetal bovine serum, Harrill Lab (AID 2284011; active means hit-call score of the fitted dose curve at least 0.9, where 1 is the maximum; inactive means score below 0.9). The method, boiled down: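 MCF-7 (DMEM + 10% FBS), 384-well; 8-pt dilution series, 6 h chemical exposure; caspase-3/7 activation via CellEvent Caspase 3/7 Green, HCI; bidirectional fit vs DMSO.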

Assay [13] concerns the target PGR (gene 5241) (UniProt P06401). As to the kind of experiment: TOX21_PR_LUC_Followup_Antagonist: Tox21 HEK293 Progesterone Receptor (PR) Antagonism Luciferase Follow-Up Assay (AID 2283938).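 Further: curve fitted upward as signal gain over DMSO baseline despite antagonist label.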 The method, boiled down: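 Cells are grown 5 days in charcoal-stripped-FBS assay medium, plated, left 5 h, then dosed with compound and incubated 16 h. ONE-Glo reagent is added and luminescence read after 30 min.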

For assay [14], the target named is Thyroid hormone receptor alpha (Rattus norvegicus) + Thyroid hormone receptor beta (Rattus norvegicus) (UniProt P18113+P63059). Description: TOX21_TR_LUC_GH3_Agonist_Followup: Tox21 GH3 Thyroid Hormone Receptor Agonism Luciferase Follow-Up Assay (AID 2283939). Summed up:
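Agonist-mode confirmatory run: 15 concentrations (5 nM to 92 uM final) on GH3 rat pituitary cells, 24 h at 37C/5% CO2, T3 as positive control. Luminescence read with ONE-Glo after 30 min.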

Another assay has as its target THRA (gene 7067) (UniProt P10827). Description: TOX21_TRA_COA_Agonist_Followup_ratio: Tox21 Thyroid Hormone Receptor alpha Agonism through Coactivator Recruitment Follow-Up Assay, Ratio (AID 2283948; active means hit-call score of the fitted dose curve at least 0.9, where 1 is the maximum; inactive means score below 0.9). The method, boiled down:
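Follow-up specificity assay in which TRα ligand-binding domain, expressed as a GST fusion, recruits a fluorescein-labelled SRC-2 peptide. Energy transfer from a terbium anti-GST antibody gives the acceptor/donor ratio, fitted upward relative to DMSO.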

The target of the next assay is THRB (gene 7068) (UniProt P10828). As to the kind of experiment: TOX21_TRB_COA_Agonist_Followup_ratio: Tox21 Thyroid Hormone Receptor beta Agonism through Coactivator Recruitment Follow-Up Assay, Ratio (AID 2283963; active means hit-call score of the fitted dose curve at least 0.9, where 1 is the maximum; inactive means score below 0.9). The method, boiled down:
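Cell-free TR-FRET coactivator recruitment: GST-tagged TRβ LBD (5.0 nM) with 0.10% BSA incubated with compound, then fluorescein-SRC-2 peptide (200 nM) and Tb-anti-GST antibody (2 nM) added. 520:495 nm ratio normalized to DMSO (0%) and T3 (100%).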

Assay [15] concerns the target Retinoic acid receptor RXR-alpha (Homo sapiens) (UniProt P19793). As to the kind of experiment: TOX21_TR_RXR_BLA_Agonist_Followup_ratio: Tox21 Thyroid Hormone Receptor beta Retinoid X Receptor alpha (RXRa) Agonism Beta-lactamase (BLA) Follow-Up Assay, Ratio (AID 2283968). Summed up:
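Agonist mode: compounds given to RXRa-bla HEK293T cells at 11 concentrations, triplicate, 16 h at 37C/5% CO2. Readout is the 460:530 nm blue/green ratio after 2 h substrate loading at room temperature; DMSO baseline, 9-cis retinoic acid control.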

Assay [16] can be described thus: TOX21_TR_RXR_BLA_Agonist_Followup_viability: Viability Assessment in the Tox21 Thyroid Hormone Receptor beta Retinoid X Receptor alpha (RXRa) Agonism Beta-lactamase (BLA) Follow-Up Assay (AID 2283970). The method, boiled down: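 CellTiter-Glo ATP luciferase read-out of cell viability, multiplexed with the beta-lactamase reporter run. RXRa-bla HEK293T cells in charcoal-stripped serum medium were exposed 16 h at 37C; data fitted both directions relative to DMSO.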

Records with an inconclusive call do not appear. Active and inactive are the calls of the source. How the source made its calls, unless noted: active means hit-call score of the fitted dose curve at least 0.9, where 1 is the maximum; inconclusive means response in the unintended direction; inactive means score below 0.9.

Ratio of Nucleoli Translocation and Cytoplasm, AR (gene 367), sequence (P10275 whole entry, looked up): as above
THRB (gene 7068), sequence (P10828 whole entry, looked up, the tested form may be a part): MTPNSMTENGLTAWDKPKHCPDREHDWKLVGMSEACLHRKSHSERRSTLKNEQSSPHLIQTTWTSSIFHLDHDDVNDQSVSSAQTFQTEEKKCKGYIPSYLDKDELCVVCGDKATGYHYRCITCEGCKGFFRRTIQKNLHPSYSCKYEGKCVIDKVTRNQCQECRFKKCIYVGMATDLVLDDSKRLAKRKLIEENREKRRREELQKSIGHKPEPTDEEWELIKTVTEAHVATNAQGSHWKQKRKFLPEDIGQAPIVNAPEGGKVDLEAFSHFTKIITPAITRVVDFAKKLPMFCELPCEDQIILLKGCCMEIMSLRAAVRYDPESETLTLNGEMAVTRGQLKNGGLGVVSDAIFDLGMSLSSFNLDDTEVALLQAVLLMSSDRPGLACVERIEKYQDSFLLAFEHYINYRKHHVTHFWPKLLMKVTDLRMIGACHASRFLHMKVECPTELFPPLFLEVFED
THRA (gene 7067), sequence (P10827 whole entry, looked up, the tested form may be a part): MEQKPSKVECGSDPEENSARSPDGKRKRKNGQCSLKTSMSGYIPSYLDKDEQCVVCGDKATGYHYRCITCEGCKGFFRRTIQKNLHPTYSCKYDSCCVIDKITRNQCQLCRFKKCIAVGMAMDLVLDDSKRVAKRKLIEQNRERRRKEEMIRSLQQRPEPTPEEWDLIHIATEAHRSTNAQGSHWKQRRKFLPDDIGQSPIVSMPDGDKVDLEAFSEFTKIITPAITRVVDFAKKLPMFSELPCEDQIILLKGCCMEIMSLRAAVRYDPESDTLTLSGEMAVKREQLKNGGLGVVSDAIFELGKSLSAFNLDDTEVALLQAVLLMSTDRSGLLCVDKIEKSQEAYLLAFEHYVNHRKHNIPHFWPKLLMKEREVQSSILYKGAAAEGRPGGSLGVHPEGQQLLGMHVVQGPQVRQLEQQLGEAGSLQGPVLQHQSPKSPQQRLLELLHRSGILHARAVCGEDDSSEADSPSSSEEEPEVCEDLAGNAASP
Retinoic acid receptor RXR-alpha (Homo sapiens), sequence (P19793 whole entry, looked up): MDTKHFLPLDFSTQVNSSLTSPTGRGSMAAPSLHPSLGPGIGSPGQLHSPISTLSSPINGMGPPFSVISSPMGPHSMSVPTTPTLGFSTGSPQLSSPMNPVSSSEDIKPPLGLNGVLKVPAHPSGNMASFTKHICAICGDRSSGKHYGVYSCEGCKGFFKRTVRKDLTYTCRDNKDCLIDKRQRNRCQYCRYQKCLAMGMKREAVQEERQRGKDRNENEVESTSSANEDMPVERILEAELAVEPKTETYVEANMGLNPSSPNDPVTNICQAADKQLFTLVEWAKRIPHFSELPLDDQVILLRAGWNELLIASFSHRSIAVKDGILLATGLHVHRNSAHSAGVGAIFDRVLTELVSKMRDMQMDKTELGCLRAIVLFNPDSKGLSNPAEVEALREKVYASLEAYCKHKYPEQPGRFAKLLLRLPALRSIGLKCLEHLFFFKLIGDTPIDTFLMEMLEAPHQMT
Thyroid hormone receptor alpha (Rattus norvegicus) + Thyroid hormone receptor beta (Rattus norvegicus), sequence (P63059 whole entry, looked up): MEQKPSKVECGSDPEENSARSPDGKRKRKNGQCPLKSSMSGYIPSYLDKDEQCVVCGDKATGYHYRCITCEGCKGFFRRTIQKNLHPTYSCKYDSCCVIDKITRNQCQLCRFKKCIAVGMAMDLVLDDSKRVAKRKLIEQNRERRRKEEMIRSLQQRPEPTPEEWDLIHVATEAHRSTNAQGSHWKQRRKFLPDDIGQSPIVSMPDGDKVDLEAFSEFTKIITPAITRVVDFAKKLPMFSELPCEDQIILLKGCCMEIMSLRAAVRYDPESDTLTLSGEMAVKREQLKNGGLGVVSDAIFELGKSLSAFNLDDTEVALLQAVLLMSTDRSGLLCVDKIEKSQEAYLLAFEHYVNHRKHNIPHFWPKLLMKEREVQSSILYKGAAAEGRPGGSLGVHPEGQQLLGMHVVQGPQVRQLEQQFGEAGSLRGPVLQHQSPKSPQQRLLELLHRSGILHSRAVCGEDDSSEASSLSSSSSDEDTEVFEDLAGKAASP
Thyroid hormone receptor alpha (Rattus norvegicus) + Thyroid hormone receptor beta (Rattus norvegicus), sequence (P18113 whole entry, looked up): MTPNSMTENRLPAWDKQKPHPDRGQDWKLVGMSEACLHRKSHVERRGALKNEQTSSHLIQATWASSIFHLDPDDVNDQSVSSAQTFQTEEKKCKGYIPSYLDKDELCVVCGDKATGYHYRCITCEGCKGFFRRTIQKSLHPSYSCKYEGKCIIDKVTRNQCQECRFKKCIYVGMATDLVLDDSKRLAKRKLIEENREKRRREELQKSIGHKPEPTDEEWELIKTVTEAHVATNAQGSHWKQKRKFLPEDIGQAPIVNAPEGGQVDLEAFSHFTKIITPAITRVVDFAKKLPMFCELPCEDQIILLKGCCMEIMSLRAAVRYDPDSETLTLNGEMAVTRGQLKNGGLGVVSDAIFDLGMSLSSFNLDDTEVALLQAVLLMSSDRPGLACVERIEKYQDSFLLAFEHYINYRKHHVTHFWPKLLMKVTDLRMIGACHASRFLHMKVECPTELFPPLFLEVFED

By AC50 is commonly meant the midpoint of the concentration-response curve, whichever way the signal moves. For `C[C@@H]1C[C@H]2[C@@H]3CCC4=CC(=O)C=C[C@]4(C)[C@@]3(F)[C@@H](O)C[C@]2(C)[C@@]1(O)C(=O)COC(=O)c1ccncc1`, the concentration at half-maximal activity (AC50) with PGR (gene 5241) [1] was 26100 nM (active); with PGR (gene 5241) [5] it was 510 nM (active). In addition, the outcome (with PGR (gene 5241) [2]; in assay [3]; in [4]; in assay [6]; in assay [7]) was inactive.

As to `O=C1NC(=O)c2ccc3c4ccc5c6c(ccc(c7ccc1c2c73)c64)C(=O)NC5=O`, the call in assay [8], in assay [9], in assay [10], in assay [11] and in assay [12] was inactive.

Take `Clc1ccccc1CN1CCc2sccc2C1`: the molecule was classed as inactive in [3], in [4], in assay [6] and in assay [7].

Regarding `COC(=O)[C@@H]1CC2=CC(=O)CC[C@]2(C)[C@@]23O[C@@H]2C[C@@]2(C)[C@@H](CC[C@@]24CCC(=O)O4)[C@H]13`, the outcome (with PGR (gene 5241) [1]; in assay [3]; in assay [4]; in the assay with PGR (gene 5241) [5]; in the assay with PGR (gene 5241) [13]; in assay [6]) was inactive. Besides, the molecule was classed as inactive in assay [7].

Consider `C=C(NC(=O)C(=C)NC(=O)c1csc(C2=NC3c4csc(n4)C4NC(=O)c5csc(n5)C(C(C)(O)C(C)O)NC(=O)C5CSC(=N5)/C(=C/C)NC(=O)C(C(C)O)NC(=O)c5csc(n5)C3(CC2)NC(=O)C(C)NC(=O)C(=C)NC(=O)C(C)NC(=O)C(C(C)CC)NC2C=Cc3c(C(C)O)cc(nc3C2O)C(=O)OC4C)n1)C(N)=O` (stereo not drawn), for which the AC50 in assay [14] was 2470 nM (active). Further, the outcome (with THRA (gene 7067); with THRB (gene 7068); in assay [15]; in assay [16]) was inactive.
